According to PubChem BioAssay (NCI):
Compounds without any hit were thinned out: in the full panel of roughly 79,000, 15% have a hit. Values without a mark were called inactive. No stated cut-off is given here; in the data, active means growth inhibition above about 70%; inactive means the rest.

Assay: NCI Yeast Anticancer Drug Screen. Data for the bub3 strain (AID 167)
Conditions: S. cerevisiae bub3 mutant strain, at 50.0 µM, stronger effect = higher value
Method in brief: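 Yeast carrying a defined mutation is treated with each compound, and growth is compared with that of vehicle-exposed cells to give inhibition.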

**Q.** For `O=c1c2c([nH]n1-c1ccccc1)-c1ccccc1CS2`, which growth inhibition is on record?
**A.** Its growth inhibition is 40.6%.

**Q.** Which growth inhibition does the source give for `O=C1CN(c2ccccc2)CC(=O)N2C(c3ccccc3)CCCN12` (stereo not given) here?
**A.** The growth inhibition was 24.4%.

**Q.** Which growth inhibition does the source give for `COC(=O)C1(C)CCCC2(C)C3CCC(C(C)C)CC3CCC12` (stereo not given) here?
**A.** Its growth inhibition is -5.9%.

**Q.** With `COC(=O)C1(C2CCCCCCC2=O)NC(=S)NC(=O)C1C#N` (stereo not given) as the compound, how does the growth inhibition read?
**A.** The growth inhibition was -24.9%.

**Q.** For `CC1(Cn2ccc(=O)[nH]c2=O)CC(C2(C)OCCO2)C(=O)O1` (stereo not given), which growth inhibition is on record?
**A.** The growth inhibition was -19%.

**Q.** For `CN(C)Cc1ccccc1COC(=O)c1ccc(Cl)cc1`, which growth inhibition is on record?
**A.** The growth inhibition was 17.4%.

**Q.** For `Cc1ccc(S(=O)(=O)OCC2C(COS(=O)(=O)c3ccc(C)cc3)C3C4C5C2C2C3C4C52)cc1` (stereo not given), which growth inhibition is on record?
**A.** The growth inhibition was -5.5%.

**Q.** Which growth inhibition does the source give for `O=C(O)COc1ccccc1OCC(=O)O` here?
**A.** Its growth inhibition is -0.1%.

**Q.** Which growth inhibition does the source give for `Cc1cc(C=O)c(C)[nH]1` here?
**A.** The growth inhibition was 1.55%.

**Q.** For `CCc1ccc(/C(C#N)=C/c2ccc(N(C)CCC#N)cc2)cc1`, which growth inhibition is on record?
**A.** Its growth inhibition is 16.9%.

**Q.** For `CC(=O)NC(C(=O)NC(CSCc1ccccc1)C(=O)O)=C(C)C` (stereo not given), which growth inhibition is on record?
**A.** Its growth inhibition is -36.4%.

**Q.** With `CC1=CC2OC3C(OC(=O)c4ccccc4)C(OC(=O)c4ccccc4)C(C)(C2(COC(=O)c2ccccc2)CC1)C31CO1` (stereo not given) as the compound, how does the growth inhibition read?
**A.** Its growth inhibition is 4.85%.

**Q.** For `Nc1[nH]c(=S)[nH]c(=O)c1N=Nc1c(Br)cc(S(N)(=O)=O)cc1Br`, which growth inhibition is on record?
**A.** The growth inhibition was 9.2%.

**Q.** Which growth inhibition does the source give for `CCCCCCC1=CC(=O)CC(=O)C1` here?
**A.** Its growth inhibition is 18%.

**Q.** For `C/C(=N/NC(N)=O)C(=O)O`, which growth inhibition is on record?
**A.** The growth inhibition was -2.95%.

**Q.** Which growth inhibition does the source give for `Cc1cc([N+](=O)[O-])c(NCCOC(=O)c2ccc([N+](=O)[O-])cc2)c([N+](=O)[O-])c1` here?
**A.** The growth inhibition was 2.8%.

**Q.** With `COc1cc(OC2OC(CO)C(O)C(O)C2O)c2c(O)c3c(=O)cc(C)oc3cc2c1` (stereo not given) as the compound, how does the growth inhibition read?
**A.** Its growth inhibition is 2.55%.

**Q.** For `CCCOC(=O)O[C@H]1CC[C@@]2(C)C(=CC[C@H]3[C@@H]4CC[C@H]([C@H](C)CCCC(C)C)[C@@]4(C)CC[C@@H]32)C1`, which growth inhibition is on record?
**A.** The growth inhibition was -28.8%.

**Q.** Which growth inhibition does the source give for `O=C(NC(=S)Nc1cc(C(F)(F)F)ccc1Cl)c1ccccc1F` here?
**A.** Its growth inhibition is -1.35%.

**Q.** For `OCCN(CCO)c1ncnc2c1ncn2CCc1ccccc1`, which growth inhibition is on record?
**A.** Its growth inhibition is 4.1%.

**Q.** For `Cc1nc2c(=O)[nH]c(=O)[nH]c2[nH]c1=O`, which growth inhibition is on record?
**A.** The growth inhibition was 2.55%.

**Q.** For `COC(=O)C(=O)c1c(C(=O)OC)nc2[nH]n(-c3ccccc3)c(=O)c2c1Cc1ccccc1`, which growth inhibition is on record?
**A.** The growth inhibition was -37.5%.

**Q.** Which growth inhibition does the source give for `CCC1=CC(C(O)CC(C)C)C(C)(Cc2ccc(CC)cn2)NC1c1ccccc1` (stereo not given) here?
**A.** Its growth inhibition is 54.1%.

**Q.** Which growth inhibition does the source give for `CNC(=S)SC1=NS(=O)(=O)c2ccccc2N1` here?
**A.** The growth inhibition was -9.75%.

**Q.** With `O=C(NC(=O)c1c(F)cccc1F)Nc1ccc(Br)cc1` as the compound, how does the growth inhibition read?
**A.** The growth inhibition was 34.5%.

**Q.** Which growth inhibition does the source give for `CCCCN(C)CC(C)O` (stereo not given) here?
**A.** Its growth inhibition is 4.85%.

**Q.** Which growth inhibition does the source give for `COc1ccc(C2CC(=O)Oc3cc4c(cc32)OCO4)cc1` (stereo not given) here?
**A.** The growth inhibition was -2.2%.

**Q.** For `COc1cc(C(=O)C/C(CCC(=O)Nc2ccc(Cl)cc2Cl)=N/Nc2nnc(C)n2N)ccc1O`, which growth inhibition is on record?
**A.** Its growth inhibition is 7.1%.

**Q.** With `COc1ccc(C2CCCCCC2OS(=O)(=O)c2ccc(C)cc2)c(OC)c1OC` (stereo not given) as the compound, how does the growth inhibition read?
**A.** Its growth inhibition is 8.45%.

**Q.** For `CC1(C(=O)O)CCC2(C)CCC3(C)C(=CC(=O)C4C5(C)CCC(OC6OC(C(=O)O)C(O)C(O)C6OC6OC(C(=O)O)C(O)C(O)C6O)C(C)(C)C5CCC43C)C2C1` (stereo not given), which growth inhibition is on record?
**A.** The growth inhibition was 15.8%.

**Q.** Which growth inhibition does the source give for `CC(=O)N1c2cc(N=NN(C)C)ccc2NC(=O)CC1C` (stereo not given) here?
**A.** The growth inhibition was 4.2%.

**Q.** With `C/C(CC(=O)N(C(C)C)C(C)C)=N\NC(=O)c1ccncc1` as the compound, how does the growth inhibition read?
**A.** The growth inhibition was -10.7%.

**Q.** Which growth inhibition does the source give for `Nc1cc2c(cc1Br)-c1cc(Cl)c(Cl)cc1C2=O` here?
**A.** Its growth inhibition is -2.1%.

**Q.** Which growth inhibition does the source give for `CCCc1ccccc1NC(=O)NCCCl` here?
**A.** Its growth inhibition is -12.9%.

**Q.** With `COC(=O)C1=C(C)N(NC(=O)c2ccccc2)C2(O)CCCC(=O)C12C` (stereo not given) as the compound, how does the growth inhibition read?
**A.** Its growth inhibition is -6.05%.

**Q.** Which growth inhibition does the source give for `CCCCCCC1CCCCC1` here?
**A.** Its growth inhibition is -28.8%.

**Q.** For `CC1NC(=O)c2c(-c3ccccc3)nn(-c3ccccc3)c2NC1=O` (stereo not given), which growth inhibition is on record?
**A.** Its growth inhibition is 3.15%.

**Q.** With `S=C(S)N(Cc1ccccc1)Cc1ccccc1` (tested in a mixture with another compound) as the compound, how does the growth inhibition read?
**A.** Its growth inhibition is 12.8%.

**Q.** Which growth inhibition does the source give for `CSc1ccc(C2OC(=O)c3ccccc32)c2ccccc12` (stereo not given) here?
**A.** The growth inhibition was -14.8%.

**Q.** For `CCOC(=O)C(NC(=O)Cc1ccccc1)C(=O)O` (stereo not given), which growth inhibition is on record?
**A.** The growth inhibition was -1.65%.
